Laboratory results as given in PubChem BioAssay (NCATS).
Results filed as inconclusive are left out. The source made the active and inactive calls. Calls follow the shape of the dose curve; as a rule, active = well fitted curve in the direction sought with a large enough effect; inconclusive = small, poorly fitted or top-dose-only effect, or another doubt; inactive = no such curve, though single readings can be large; an effect the other way counts as inactive or inconclusive.

Assays:
[1] = biological target: Cellular tumor antigen p53 (Homo sapiens) (UniProt P04637); assay: Primary qHTS for small molecule compounds that upregulate eGFP-tagged delta133p53alpha (in N-terminal) cells. (AID 2060322); conditions: NCI-H358 eGFP-delta133p53alpha fluorescence, 24 h; activation: stronger effect = higher value;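 also: cells pre-induced with doxycycline then dosed without doxycycline; series mostly up to about 56 µM; 0% = DMSO vehicle and 100% = reference activator; nearly all actives have a fitted effect of over 75% in size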
Cellular tumor antigen p53 (Homo sapiens), sequence (P04637 whole entry, looked up): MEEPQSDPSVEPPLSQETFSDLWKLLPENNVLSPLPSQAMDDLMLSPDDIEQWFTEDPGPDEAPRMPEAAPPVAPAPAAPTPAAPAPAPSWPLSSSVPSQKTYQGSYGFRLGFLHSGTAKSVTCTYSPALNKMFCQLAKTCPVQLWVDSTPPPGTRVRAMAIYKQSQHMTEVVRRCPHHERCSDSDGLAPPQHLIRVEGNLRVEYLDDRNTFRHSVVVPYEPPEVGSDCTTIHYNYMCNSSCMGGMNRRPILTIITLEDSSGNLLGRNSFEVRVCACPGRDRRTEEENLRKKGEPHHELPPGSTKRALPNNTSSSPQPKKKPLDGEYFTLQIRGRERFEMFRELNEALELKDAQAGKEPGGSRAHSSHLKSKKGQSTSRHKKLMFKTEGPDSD
Outline: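 NCI-H358 cells pre-induced 24 h with 10 ng/ml doxycycline for eGFP-delta133p53alpha, plated dox-free and exposed 24 h at 37C to titrated compounds. Fixed, Hoechst-stained; gated GFP peak intensity by laser scanning cytometry, normalized to DMSO (0%) and 57.5 uM 5-azacytidine (100%).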

[2] = biological target: Aldehyde dehydrogenase, mitochondrial (Homo sapiens) (UniProt P05091); assay: qHTS for Inhibitors of the Aldehyde Dehydrogenase Family (ALDH2) Primary screen (AID 2061308);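 also: plate controls were vehicle for no effect and reference inhibitor for full effect; nearly all actives have a fitted effect of over 55% in size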
[3] = biological target: Retinaldehyde dehydrogenase 3 (Homo sapiens) (UniProt P47895); assay: qHTS for Inhibitors of the Aldehyde Dehydrogenase Family (ALDH1A3) Primary screen (AID 2061315);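 also: plate controls were DMSO vehicle for no effect and reference inhibitor for full effect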

C[C@@H]1CCC2C(C)(C)[C@H](O)[C@H](O)C[C@]2(C)[C@@]12Cc1c(O)cc3c(c1O2)CN(CCCC(=O)O)C3=O (some centres undefined)
inactive: activation [1] -3.05% | Potency [2] | Potency [3]

C=C1C[C@H](O)[C@@H](O)[C@@]2(C)C1[C@@H](O)[C@H]1OC(=O)C3[C@@H](C)[C@@H](O)[C@H](O)C2[C@]31C (some centres undefined)
inactive: activation [1] 0.763% | Potency [2] | Potency [3]

O=C(OCC1=CC(Cl)C(O)C(OC(=O)c2ccccc2)C1O)c1ccccc1 (centres undefined)
inactive: activation [1] -22.9% | Potency [2] | Potency [3]

CC1(c2nc3c(C(N)=O)cccc3[nH]2)CCCN1 (centres undefined)
inactive: activation [1] -1.43% | Potency [2] | Potency [3]

C/C=C(\C)C(=O)O[C@@H]1CC2[C@@H](CC=C3C[C@@H](O[C@H]4C[C@H](OC)[C@H](O[C@H]5C[C@H](OC)[C@H](O[C@@H]6O[C@H](C)[C@@H](O[C@H]7C[C@H](OC)[C@H](O[C@@H]8O[C@H](CO)[C@@H](O)[C@H](O)[C@H]8O)[C@@H](C)O7)[C@H](OC)[C@H]6O)[C@@H](C)O5)[C@@H](C)O4)CC[C@@]32C)[C@@]2(O)CC[C@H](C(C)=O)[C@@]12C (some centres undefined)
inactive: activation [1] 9.92% | activity change, negative = inhibition [2] 12% [at 11.2 µM] | activity change, negative = inhibition [3] 11% [at 11.2 µM]

Cc1noc(=O)c2ccc(NC(=O)C(O)(CC(C)(C)c3cccc4c3OCC4)C(F)(F)F)cc12 (centres undefined)
inactive: activation [1] 19.7% | Potency [2] | Potency [3]

C[C@@H]1O[C@@H](O[C@H]2[C@H](O)[C@@H](C(=O)O)O[C@@H](O[C@H]3CC[C@@]4(C)C(CC[C@]5(C)C4CC=C4C6CC(C)(C)CC[C@]6(C(=O)O)CC[C@]45C)C3(C)C)[C@@H]2O[C@@H]2O[C@H](CO)[C@@H](O)[C@H](O)[C@H]2O)[C@H](O)[C@H](O)[C@H]1O (some centres undefined)
inactive: activation [1] -2.29% | Potency [2] | Potency [3]

CC(C(O)/C=C/C(C)(C)O)C1CCC2(C)C3C(=O)C=C4C(CCC(O)C4(C)C)C3(C)CCC12C (centres undefined)
inactive: activation [1] -22.3% | Potency [2] | Potency [3]
